Several values for one entry are separate records, joined by “and”; a condition that tells them apart may be missing. Equal values may be shown once. The panel holds about 83,000 compounds, 20% with a hit somewhere; the sample as a whole holds those more often.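 Results are percent growth after 48 hours of single-concentration exposure. 100 means growth as in untreated cells, lower positive values show inhibition; negative values down to -100 show cell death.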 Activity calls are given as the source filed them. How the source made its calls: active means growth percent below 10; inactive means the rest.
system: HL-60(TB) leukemia; test: NCI-60 one-dose screen, 48 h (100 = growth as untreated, 0 = no growth, -100 = all killed); conditions: 10 µM unless noted

Q: For `C=C(C)[C@@H]1CC[C@]2(C(N)=O)CC[C@]3(C)[C@H](CC[C@@H]4[C@@]5(C)CCCNC(C)(C)[C@@H]5CC[C@]43C)[C@@H]12`, which growth is on record?
A: 61.1% (inactive)

Q: With `O=C(/C=C/c1ccc(Cl)cc1)c1ccc(O)c(CN2CCN(c3cc4c(cc3F)c(=O)c(C(=O)O)cn4C3CC3)CC2)c1` as the compound, how does the growth read?
A: 51.5% (inactive)

Q: Which growth does the source give for `Cc1ccccc1Cn1cnc2ccc(-c3cc(NC(=O)c4ccc(NC5CCN(C)CC5)cc4)n[nH]3)cc21` here?
A: 79.4% (inactive)

Q: Which growth does the source give for `CC1(C)OC2C(CO[Si](C)(C)C(C)(C)C)OC(n3c(I)c(C#C[Si](C)(C)C)c(=O)[nH]c3=O)C2O1` (centres undefined) here?
A: 69.5% (inactive)

Q: `C1=C(N2CCCC2)CCC1` was tested. Which growth did it give?
A: 56.7% (inactive)

Q: For `CCN(CCNS(C)(=O)=O)c1ccc(N)c(C)c1`, which growth is on record?
A: 11.5% (inactive) and 77.3% (inactive)

Q: Which growth does the source give for `NC(=O)CSc1oc(-c2ccccc2)nc1S(=O)(=O)c1ccc(Br)cc1` here?
A: 82.1% (inactive)

Q: `CCc1ccccc1-n1c(-c2ccc(Cl)cc2)cc(-c2ccc(Cl)cc2)c(C#N)c1=O` was tested. Which growth did it give?
A: 82.7% (inactive)

Q: How did the growth turn out when `COc1cc(-c2nc(SCC(C)C)nc(Nc3cccc4ccccc34)c2C#N)cc(OC)c1OC` was run?
A: 79.1% (inactive)

Q: Which growth does the source give for `Cc1ccc(S(=O)(=O)Oc2ccc(Br)cc2Br)cc1` here?
A: 41.5% (inactive)

Q: How did the growth turn out when `N#C/C(=C\c1ccc[nH]1)c1cc2ccccc2[nH]1` was run?
A: 64.8% (inactive)

Q: `O=c1oc2cc(OS(=O)(=O)c3ccc(F)cc3)ccc2c2c1CCCCC2` was tested. Which growth did it give?
A: 60.6% (inactive)

Q: With `Cc1cc(C)c(N2C(=O)CC(Sc3ccccc3N)C2=O)c(C)c1` (centres undefined) as the compound, how does the growth read?
A: 68.8% (inactive)

Q: With `Cc1nn(-c2cc(=O)[nH]c3ccc(Cl)cc23)c(N)c1C#N` as the compound, how does the growth read?
A: 100% (inactive)

Q: Which growth does the source give for `Brc1c(-c2ccncc2)nc2n1CCS2` here?
A: 44.4% (inactive)

Q: With `C#CC(=O)Nc1cccc(Nc2nc3c(c(NCc4ccccc4)n2)CCCC3)c1` as the compound, how does the growth read?
A: -25.5% (active)

Q: With `Cn1c(=O)c2c(nc(NC3=NS(=O)(=O)c4ccccc43)n2CC(=O)N2CCc3ccccc32)n(C)c1=O` as the compound, how does the growth read?
A: 111% (inactive)

Q: With `CC(=O)Nc1c(I)c(NC(C)=O)c(I)c(C(=O)O)c1I` as the compound, how does the growth read?
A: 92.4% (inactive) and 95.8% (inactive)

Q: `O=c1oc2c(cnc3ccccc32)cc1-c1ccsc1` was tested. Which growth did it give?
A: 96.7% (inactive)

Q: With `COc1cc(/C=C/C(=O)C(C(=O)/C=C/c2ccc(OC(=O)CCNC34CC5CC(CC(C5)C3)C4)c(OC)c2)C(=O)CCNC23CC4CC(CC(C4)C2)C3)ccc1OC(=O)CCNC12CC3CC(CC(C3)C1)C2` (centres undefined) as the compound, how does the growth read?
A: -30.3% (active)

Q: Which growth does the source give for `O=S(=O)(Nc1ccccc1)C1CCCCC1` here?
A: 97.2% (inactive) and 106% (inactive)

Q: For `CCCCN1CCN(c2ccc3nc(-c4ccc5nc(-c6cc(OC)c(OC)c(OC)c6)[nH]c5c4)[nH]c3c2)CC1`, which growth is on record?
A: 85.7% (inactive)

Q: With `CCCNC(=O)Oc1ccc(/C(=C(\C)c2ccccc2)c2ccc(OCCN3CCCCC3)cc2)cc1` as the compound, how does the growth read?
A: 63.1% (inactive)

Q: Which growth does the source give for `O=C(CCC(=O)N/N=C/c1ccccc1O)N/N=C/c1ccccc1O` here?
A: 7.25% (active)

Q: For `CCN(CC)CCNC(=O)c1cn2ncnc(Oc3ccc(NC(=O)Nc4ccc(Cl)c(C(F)(F)F)c4)cc3)c2c1C`, which growth is on record?
A: -40.8% (active)

Q: How did the growth turn out when `COc1cc(C(=O)NNC(=O)c2ccc(NC(=O)CCl)cc2)cc(OC)c1OC` was run?
A: 77.9% (inactive)

Q: Which growth does the source give for `CCCCCn1sc(=O)n(Cc2ccc(CNC(=O)OCc3ccc4cccc(O)c4n3)cc2)c1=O` here?
A: -13.5% (active)

Q: For `CC(=O)Oc1ccc(C23c4ccccc4C2(OC(C)=O)c2cc(OC(C)=O)ccc23)cc1` (centres undefined), which growth is on record?
A: 11.7% (inactive)

Q: Which growth does the source give for `Cc1nc(Nc2ccccn2)sc1C(=O)/C=C/c1ccc(Cl)cc1` here?
A: -38.8% (active)

Q: With `CCc1[nH]nc(-c2ccc(OC)cc2)c1-c1ccccc1OCCN(CC)CC` as the compound, how does the growth read?
A: 92.8% (inactive)

Q: With `O=C(Nc1cccc(-n2ccc3c(NC(=O)c4ccccc4)nccc32)c1)c1ccc(Cl)c(C(F)(F)F)c1` as the compound, how does the growth read?
A: -32.3% (active) and 56.6% (inactive)

Q: How did the growth turn out when `Cc1ccc(NS(=O)(=O)c2ccc(C)cc2)cc1` was run?
A: 87.5% (inactive) and 114% (inactive)

Q: For `Cn1cnc2c(N3CCN(C(=O)OCc4ccc5c(Cl)cc(Cl)c(O)c5n4)CC3)nc(Cl)nc21`, which growth is on record?
A: 66% (inactive)

Q: How did the growth turn out when `COc1cc(-c2n/c(=C\c3c(O)[nH]c4ccccc34)cc3c2=Nc2ccccc2-3)cc(OC)c1OC` was run?
A: -15.3% (active)

Q: With `CC[C@@]1(O)C(=O)OCc2c1cc1n(c2=O)Cc2cc3c(CN(C)C)c(O)ccc3nc2-1` as the compound, how does the growth read?
A: -7.06% (active) and -36.1% (active)

Q: Which growth does the source give for `CCOc1nc(-c2ccccc2)cc2c(O)c(C(=O)O)[nH]c(=O)c12` here?
A: 120% (inactive)

Q: `CCOC(=O)c1ccc2[nH]c(-c3ccccc3)cc(=O)c2c1` was tested. Which growth did it give?
A: 95.3% (inactive)

Q: `CC1CCC2(C(=O)O)CCC3(C)C(=CCC4C5(C)CCC(O)C(C)(C)C5CCC43C)C2C1C` (centres undefined) was tested. Which growth did it give?
A: 5.83% (active) and 40.2% (inactive)

Q: For `Cn1cc(-c2cc3c(Nc4ccc(CC(=O)Nc5cc(C(C)(C)C)on5)cc4)ncnc3[nH]2)cn1`, which growth is on record?
A: 6.63% (active) and -21.3% (active)

From PubChem BioAssay (NCI)
